PubChem BioAssay (NCI)
Compounds without any hit were thinned out: in the full panel of roughly 79,000, 15% have a hit. Activity calls are given as the source filed them. No stated cut-off is given here; in the data, active means growth inhibition above about 70%; inactive means the rest.

Tests used:
[1] = NCI Yeast Anticancer Drug Screen. Data for the rad52 strain (AID 147);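 further: 0% = growth of vehicle-treated control cultures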; settings: S. cerevisiae rad52 mutant growth inhibition, hits give high values
Method in brief: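 DNA repair-defective yeast; compound exposure; growth scored against vehicle controls.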

[2] = NCI Yeast Anticancer Drug Screen. Data for the wt1 strain (AID 149);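 further: 0% = growth of vehicle-treated wt1 cultures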; settings: S. cerevisiae wt1 strain (SPY 50644) growth inhibition, hits give high values
Method in brief: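 Growth inhibition read against vehicle controls after compound exposure of the wt1 yeast strain.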

[3] = NCI Yeast Anticancer Drug Screen. Data for the rad50EPP+ strain (AID 151);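 further: 0% = growth of vehicle-treated control cultures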; settings: S. cerevisiae rad50 mutant strain, hits give high values
Method in brief: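 rad50EPP+ yeast treated with test compounds. Readout: growth vs vehicle control.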

[4] = NCI Yeast Anticancer Drug Screen. Data for the mgt1 strain (AID 153); settings: S. cerevisiae mgt1 mutant growth inhibition, hits give high values
Method in brief: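 Growth inhibition relative to vehicle controls was scored for the mgt1 yeast strain after compound exposure.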

[5] = NCI Yeast Anticancer Drug Screen. Data for the rad50 strain (AID 155);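 further: 0% = growth of vehicle-only cultures of the same strain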; settings: S. cerevisiae rad50 strain growth inhibition, hits give high values
Method in brief: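 Readout: growth inhibition relative to vehicle-treated cultures. Compound exposure was carried out in a genetically defined yeast strain deficient in DNA damage repair.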

[6] = NCI Yeast Anticancer Drug Screen. Data for the mec2-1 strain (AID 157); settings: S. cerevisiae mec2-1 strain, hits give high values
Method in brief: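 Growth inhibition is read against vehicle-treated controls after compound exposure of the mec2-1 yeast strain, which is defective in DNA damage repair or cell cycle control.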

[7] = NCI Yeast Anticancer Drug Screen. Data for the rad14 strain (AID 159);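 further: 0% = growth of vehicle-treated control cultures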; settings: S. cerevisiae rad14 strain growth inhibition, hits give high values
Method in brief: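 Growth inhibition vs vehicle controls; genetically altered yeast strain (DNA damage repair defect) treated with test compounds.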

[8] = NCI Yeast Anticancer Drug Screen. Data for the sgs1 mgt1 strain (AID 161);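 further: 0% = growth of cultures given vehicle only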; settings: S. cerevisiae sgs1 mgt1 strain, hits give high values
Method in brief: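 Percent growth inhibition was derived by comparing compound-exposed mutant yeast with vehicle-exposed cultures. The strain carries alterations in DNA damage repair.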

[9] = NCI Yeast Anticancer Drug Screen. Data for the CLN2oe strain (AID 163);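 further: 0% = growth of vehicle-only control cultures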; settings: S. cerevisiae CLN2oe strain, hits give high values
Method in brief: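 Compound-treated yeast; growth vs vehicle ctrl = % inhibition. Genetically altered strain (cell-cycle control).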

[10] = NCI Yeast Anticancer Drug Screen. Data for the cln2 rad14 strain (AID 165);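 further: 0% = growth equal to vehicle treated cultures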; settings: S. cerevisiae cln2 rad14 strain, hits give high values
Method in brief: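 Growth inhibition, relative to vehicle-treated controls, is the read-out. The test organism is a yeast strain with defined genetic alterations, cln2 rad14.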

[11] = NCI Yeast Anticancer Drug Screen. Data for the bub3 strain (AID 167); settings: S. cerevisiae bub3 mutant strain, hits give high values
Method in brief: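 Readout: yeast growth inhibition, expressed relative to vehicle-only wells. The test organism is a mutant strain from a panel with lesions in DNA repair or checkpoint genes.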

[12] = NCI Yeast Anticancer Drug Screen. Data for the wt2 strain (AID 169);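 further: 0% = growth of vehicle-treated yeast cultures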; settings: S. cerevisiae wt2 strain growth inhibition, hits give high values
Method in brief: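 Compound exposure of yeast; growth compared with vehicle controls; inhibition reported.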

[13] = NCI Yeast Anticancer Drug Screen. Data for the mlh1 strain (AID 171);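 further: 0% = growth of vehicle-treated control cultures of the same strain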; settings: S. cerevisiae mlh1 strain growth inhibition, hits give high values
Method in brief: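 Compounds are applied to a genetically altered yeast strain, and its growth is compared with that of vehicle-treated cultures to give percent inhibition.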

[14] = NCI Yeast Anticancer Drug Screen. Data for the sgs1 strain (AID 173);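 further: 0% = growth of vehicle-only control cultures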; settings: S. cerevisiae sgs1 mutant, hits give high values
Method in brief: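 Compounds applied to genetically altered yeast; growth compared with vehicle-treated cultures to give % inhibition.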

[15] = NCI Yeast Anticancer Drug Screen. Data for the mlh1 rad18 strain (AID 175); settings: S. cerevisiae mlh1 rad18 strain growth inhibition, hits give high values
Method in brief: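 Cells of a genetically altered yeast strain, deficient in DNA damage repair, were treated with compound. Their growth was then compared with that of vehicle-treated cultures to give inhibition.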

[16] = NCI Yeast Anticancer Drug Screen. Data for the rad18 strain (AID 177); settings: S. cerevisiae rad18 mutant growth inhibition, hits give high values
Method in brief: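 Compounds are applied to a repair-deficient yeast strain, and growth is compared with that of vehicle-treated cultures to give percent inhibition.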

[17] = at 5.0 µM (retest, dose inferred, filed as 0.5)
[18] = at 50.0 µM (retest, dose inferred, filed as 5.0)

Measured: growth inhibition

COC(=O)C1=C(C(=O)OC)CC(n2nnc(C(=O)OC)c2C(=O)OC)=CC1
inactive: [1]; at 1.2 µM -1% | [1]; at 3.7 µM 1% | [1]; at 11.0 µM 2% | [1]; at 33.0 µM 0% | [1]; at 100.0 µM -2% | [2]; at 1.2 µM 0% | [2]; at 3.7 µM 0% | [2]; at 11.0 µM -1% | [2]; at 33.0 µM -1% | [2]; at 100.0 µM -2% | [3]; at 1.2 µM -2% | [3]; at 3.7 µM -2% | [3]; at 11.0 µM -3% | [3]; at 33.0 µM -3% | [3]; at 100.0 µM 1% | [4]; at 1.2 µM -1% | [4]; at 3.7 µM 1% | [4]; at 11.0 µM -2% | [4]; at 33.0 µM -2% | [4]; at 100.0 µM -6% | [5]; at 1.2 µM -1% | [5]; at 3.7 µM -3% | [5]; [17] -1% | [5]; at 11.0 µM -3% | [5]; at 33.0 µM -2% | [5]; [18] 0% | [5]; at 50.0 µM 43.4% | [5]; at 100.0 µM -4% | [6]; at 1.2 µM -4% | [6]; at 3.7 µM -6% | [6]; [17] -1% | [6]; at 11.0 µM -5% | [6]; at 33.0 µM -4% | [6]; [18] -1% | [6]; at 50.0 µM 1.2% | [6]; at 100.0 µM -9% | [7]; at 1.2 µM 0% | [7]; at 3.7 µM 3% | [7]; at 11.0 µM 4% | [7]; at 33.0 µM 3% | [7]; at 100.0 µM 1% | [8]; [17] 6% | [8]; [18] -6% | [8]; at 50.0 µM 0.5% | [9]; at 1.2 µM -7% | [9]; at 3.7 µM -3% | [9]; at 11.0 µM -4% | [9]; at 33.0 µM -1% | [9]; at 100.0 µM -7% | [10]; [17] -2% | [10]; [18] -2% | [10]; at 50.0 µM -9.5% | [11]; at 1.2 µM -4% | [11]; at 3.7 µM -4% | [11]; [17] -1% | [11]; at 11.0 µM -3% | [11]; at 33.0 µM -6% | [11]; [18] 1% | [11]; at 50.0 µM -4.1% | [11]; at 100.0 µM -2% | [12]; at 1.2 µM -1% | [12]; at 3.7 µM -2% | [12]; at 11.0 µM -1% | [12]; at 33.0 µM -2% | [12]; at 100.0 µM -3% | [13]; at 1.2 µM -1% | [13]; at 3.7 µM -2% | [13]; at 11.0 µM -2% | [13]; at 33.0 µM -1% | [13]; at 100.0 µM -3% | [14]; at 1.2 µM -1% | [14]; at 3.7 µM -1% | [14]; at 11.0 µM -2% | [14]; at 33.0 µM -2% | [14]; at 100.0 µM 0% | [15]; [17] -2% | [15]; [18] 44% | [15]; at 50.0 µM 4.4% | [16]; at 1.2 µM 0% | [16]; at 3.7 µM 1% | [16]; at 11.0 µM 0% | [16]; at 33.0 µM -1% | [16]; at 100.0 µM 1%

CCCCCCCCCCCCCCCCCCNC(=S)/N=C/c1c(O)c2ccccc2[nH]c1=O
active: [8]; at 50.0 µM 86.5% | [11]; at 50.0 µM 72.3%
inactive: [1]; at 1.2 µM 7% | [1]; at 3.7 µM 4% | [1]; at 11.0 µM 16% | [1]; at 33.0 µM 11% | [1]; at 100.0 µM 12% | [2]; at 1.2 µM -32% | [2]; at 3.7 µM -6% | [2]; at 11.0 µM -3% | [2]; at 33.0 µM -3% | [2]; at 100.0 µM -3% | [3]; at 1.2 µM 1% | [3]; at 3.7 µM 3% | [3]; at 11.0 µM 12% | [3]; at 33.0 µM 29% | [3]; at 100.0 µM 40% | [4]; at 1.2 µM 1% | [4]; at 3.7 µM 4% | [4]; at 11.0 µM 2% | [4]; at 33.0 µM 1% | [4]; at 100.0 µM 0% | [5]; at 1.2 µM -1% | [5]; at 3.7 µM 0% | [5]; [17] -12% | [5]; at 11.0 µM 1% | [5]; at 33.0 µM 1% | [5]; [18] 61% | [5]; at 50.0 µM 63% | [5]; at 100.0 µM -1% | [6]; at 1.2 µM 0% | [6]; at 3.7 µM 2% | [6]; [17] -5% | [6]; at 11.0 µM -3% | [6]; at 33.0 µM 2% | [6]; [18] 27% | [6]; at 50.0 µM 6.6% | [6]; at 100.0 µM -1% | [7]; at 1.2 µM 1% | [7]; at 3.7 µM 1% | [7]; at 11.0 µM 0% | [7]; at 33.0 µM 4% | [7]; at 100.0 µM 4% | [8]; [17] 4% | [8]; [18] 26% | [9]; at 1.2 µM -4% | [9]; at 3.7 µM -3% | [9]; at 11.0 µM 2% | [9]; at 33.0 µM -7% | [9]; at 100.0 µM 3% | [10]; [17] -7% | [10]; [18] 16% | [10]; at 50.0 µM -24% | [11]; at 1.2 µM -4% | [11]; at 3.7 µM -4% | [11]; [17] -25% | [11]; at 11.0 µM -2% | [11]; at 33.0 µM -5% | [11]; [18] 69% | [11]; at 100.0 µM 26% | [12]; at 1.2 µM -3% | [12]; at 3.7 µM -1% | [12]; at 11.0 µM -2% | [12]; at 33.0 µM 4% | [12]; at 100.0 µM 20% | [13]; at 1.2 µM 0% | [13]; at 3.7 µM -2% | [13]; at 11.0 µM -3% | [13]; at 33.0 µM -4% | [13]; at 100.0 µM -4% | [14]; at 1.2 µM 0% | [14]; at 3.7 µM 3% | [14]; at 11.0 µM 6% | [14]; at 33.0 µM 11% | [14]; at 100.0 µM 23% | [15]; [17] 9% | [15]; [18] 28% | [15]; at 50.0 µM 58.4% | [16]; at 1.2 µM 2% | [16]; at 3.7 µM 4% | [16]; at 11.0 µM 6% | [16]; at 33.0 µM 22% | [16]; at 100.0 µM 25%
